Here are results for 95 molecules from PubChem BioAssay AID492956 (The Scripps Research Institute Molecular Screening Center, 2010).

Out of some 340,000 compounds screened, about 3,300 (0.97%) were called active. The sample holds actives, similar compounds and a random draw of the others, so the mix is not that of the screen. Values without a mark were called inactive.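 The calls were made as follows: active = inhibition above the mean over all tested compounds plus 3 SD (cut at about 30% in these data); inactive = the rest.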

This assay addresses Platelet-activating factor acetylhydrolase 2, cytoplasmic (Homo sapiens) (UniProt Q99487). In words: PAFAH2 enzyme inhibitors, primary screen, biochemical, fluorescence polarization, human (AID 492956).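 Also: inhibitors block probe labeling of enzyme so polarization drops; 0% = enzyme with DMSO and 100% = wells lacking PAFAH2 protein.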 As to conditions: recombinant PAFAH2, FP-rhodamine activity probe, at 3.39 µM, stronger effect = higher value. On the technique in general: Fluorescence polarisation rises when a labelled molecule tumbles more slowly, as on binding a larger partner.
With `COc1ccc(C(=O)C2CCCN(C(=O)c3cnsn3)C2)c(C)c1` (stereo not given), the inhibition – broadly, the change of the read-out against control, counted positive when it falls – was -5.08%.
Take `O=C(COC(=O)c1ccccc1SCC(=O)NC1CCCCC1)NC1CCCCC1`: the inhibition was 59.5% (active).
Next, `N#Cc1nc(COc2ccc(Cl)cc2)oc1N1CCCC1`: -5.85%; `O=C(C[C@@H]1C/C=C\CCC(=O)OC[C@@H]2CCCN2C1=O)NCCO`: 15.7%; `CSc1ccc(-c2c(C#N)c(N)nc3c2c(C)nn3-c2ccccc2)cc1`: -18.9%.
Regarding `Cc1cc(-c2nnc(SCC(=O)Nc3ccc(S(N)(=O)=O)cc3)n2N)n[nH]1`, the inhibition is -4.23%.
`COC(=O)c1ccccc1NC(=O)C1(S(=O)(=O)c2ccc(Cl)cc2)CC1`: the inhibition was 4.24%.
In the case of `CCCc1cc(=O)n2[nH]c(C)c(-c3ccc(Cl)cc3)c2n1`, the inhibition was 4.35%.
The result for `O=C(COC(=O)c1ccc(O)cc1O)NNC(=O)c1cccs1` reads 6.29%; that for `CC(C)(C)c1ccc(/C=C2\Oc3c(ccc(O)c3CN3CCN(CCO)CC3)C2=O)cc1`, 82% (active).
Next, `COc1cc(C(=O)OCC(=O)NC(C)CCc2ccccc2)cc(OC)c1OC` (stereo not given): 5.21%; `Cc1cc(C(=O)COc2ccccc2Cl)c(C)n1C1CC1`: 0.58%.
Next, `Cc1cc(C(=O)CCC(=O)NNC(=O)c2ccccc2O)c(C)s1`: 7.6%.
For the molecule `O=C(COC(=O)/C=C/c1cccc(Cl)c1)NCc1cccs1`, the inhibition was 37% (active).
The result for `C=CCN(C(=O)c1cc(C)cc(C)c1)C1(C(=O)Nc2ccccc2)CCN(C(C)C)CC1` reads -2.17%.
For `Oc1ccc2ccc3cccc[n+]3c2c1`, the inhibition is 9.81%.
Next, `Cc1ccccc1Nc1nc(N)nc(CSc2ccccc2)n1`: 3.88%; `COc1cc(OC)c2c(-c3cccc(-c4cccc(N)c4)c3)cc(=O)oc2c1`: 4.97%; `O=C(COC(=O)c1n[nH]c2ccccc12)NCc1ccccc1`: 35.5% (active).
As for `O=C(COC(=O)C1CCCCC1)Nc1ccc([N+](=O)[O-])cc1`, the inhibition is 59.7% (active).
Next, `COc1cc(C(C)=O)ccc1OC(=O)CN1C(=O)c2ccccc2C1=O`: 1.95%.
Next, `O=C(COC(=O)c1ccc2c(c1)OCCO2)NCc1ccccc1Cl`: 85.4% (active).
Next, `O=C(CCNC(=O)c1ccc(Cl)cc1)NC1CCCc2ccccc21` (stereo not given): 0.23%; `Cc1cnc(NC(=O)C2CCCC2)s1`: 1.44%; `Cc1cc(C(=O)OCC(=O)Nc2ccc(F)c(F)c2)c(C)o1`: 81.8% (active).
Take `CCCCCN1CC(O)=C(c2ccccc2)C1=N`: the inhibition is -3.01%.
The result for `Cc1cc(C(=O)OCC(=O)Nc2ccccc2Cl)c(C)o1` reads 45.1% (active); that for `O=[N+]([O-])c1cc(Cl)cc(/C=N/NC(=S)Nc2cc(S(=O)(=O)N3CCOCC3)ccc2Cl)c1O`, 85.2% (active).
Turning to `O=C(COC(=O)c1ccccc1C(=O)c1ccccc1)c1ccco1`, the inhibition is 43% (active).
The result for `COc1ccc(S(=O)(=O)N2CCOCC2)cc1NC(=O)CC1CC2CCC1C2` (stereo not given) reads 70.4% (active).
Next, `CSc1ncc(C(=O)NCCCc2ccccc2)c(C)n1`: -6.77%; `O=C1NCC(c2ccccc2)(c2ccccc2)C(=O)N1`: -5.72%.
In the case of `O=C(CSc1ccccc1)Nc1cccc(S(=O)(=O)N2CCOCC2)c1`, the inhibition was -0.86%.
Next, `O=C(COC(=O)c1ccc2c(c1)OCCO2)NCc1ccccc1`: 51.5% (active); `O=C(NCc1ccccc1Cl)c1csc2c1CCCCC2`: 3.83%; `O=c1oc(/C=C/c2ccccc2)nc2ccccc12`: 76.7% (active).
The result for `COCC1CCN(C(=O)c2ccc3oc(Cc4ccccc4)nc3c2)C1` (stereo not given) reads 58.9% (active).
Next, `CC1=C(C(=O)Nc2ccc(Cl)cc2)C(c2ccco2)NC(=O)N1` (stereo not given): 0.63%; `Cc1ccc2c(c1)C1CN(C)CCC1N2C(=S)Nc1ccc(Cl)cc1Cl` (stereo not given): 8.44%; `CN(C(=O)c1c(Cl)cnn1C)C12CC3CC(CC(C3)C1)C2`: 1.24%.
`CC(=O)Nc1cccc(C(=O)OCC(=O)c2ccc3c(c2)OCO3)c1`: the inhibition was -2.44%.
The result for `CCCNC(=O)CCc1c(C)nc2c(c(C)nn2-c2ccc(C)cc2)c1C` reads -8.03%.
Next, `O=C(COC(=O)/C(=C/c1cccs1)c1cccs1)NCc1ccccc1Cl`: 9.84%; `COc1cc(/C=C/C(=O)OCC(=O)NC2CC2)cc(OC)c1OC`: 9.4%.
The result for `COc1ccc(NC(=O)c2cccc(Cl)c2)c[n+]1[O-]` reads -0.76%; that for `Cc1ccc(S(=O)(=O)N(C)CC(=O)OCC(=O)Nc2ccccc2)cc1`, 0.35%; that for `Nc1c(C(=O)OCC(=O)Nc2ccc(OC(F)F)cc2)[nH]c(=O)[nH]c1=O`, 5.59%.
`Nc1ccc2nc3c(=O)[nH]c(=S)[nH]c3nc2c1`: the inhibition is 58.3% (active).
The result for `CC(NC(=O)COC(=O)c1ccc(Cl)cc1O)c1ccc(F)cc1` (stereo not given) reads 11%; that for `Cc1ccc(C(=O)OCC(=O)Nc2ccc(Cl)cn2)cc1S(=O)(=O)N1CCOCC1`, 55.8% (active); that for `CCOC(=O)C1=C(CNC2CCCCC2)NC(=O)NC1c1cc(C)ccc1C` (stereo not given), -10.1%.
With `O=C(OCc1ccccc1F)c1ccc2c(c1)OCCO2`, the inhibition is 14.7%.
Next, `CCCCn1ccnc1C(=O)c1cccc(S(=O)(=O)N2c3ccccc3CC2C)c1` (stereo not given): 0.31%.
Next, `COc1ccc(OC)c(/C=C/C(=O)OCC(=O)Nc2ccc3c(c2)OCCO3)c1`: 43.7% (active).
The result for `O=C(CSc1n[nH]c(-c2cccnc2)n1)Nc1ccc(Cl)cc1` reads -7.75%; that for `Cc1cccc(/C=N/NC(=O)CNc2cccc3ccccc23)n1`, 47.5% (active).
On to `O=C(Nc1ccc(-c2cscn2)cc1)C1CCCN(Cc2ccc(CO)o2)C1` (stereo not given), for which the inhibition is -10.4%.
The result for `CCOC(=O)C1CCCCN1Cc1ccc(OC)c(OC)c1OC` (stereo not given) reads -0.46%; that for `NC(=O)C1CCN(C(=O)c2ccc3c(=O)n(Cc4cccc(Br)c4)c(=S)[nH]c3c2)CC1`, 1.48%; that for `CCOC(=O)C1=C(c2ccccc2)O/C(=C(/C(=O)OC)C(F)(F)F)S1`, 1.19%.
Next, `CCOc1ccc(C(=O)Nc2cccc(SC)c2)cc1`: -11.9%; `FC(F)Oc1ccccc1C1CC(c2ccc(Br)s2)Nc2ncnn21` (stereo not given): 4.45%; `CC(=O)Nc1ccc(NC(=O)COc2ccc(-c3ccccc3)cc2)cc1`: -5.15%.
Next, `CCCCCC(=O)N1CCN(S(=O)(=O)c2ccc3c(c2)OCCCO3)CC1`: 6.58%; `Oc1c(Cl)cc(Cl)c(Cl)c1Cc1c(O)c(Cl)cc(Cl)c1Cl`: 49.4% (active).
Turning to `COc1ccccc1N1CC(O)=C(c2nc3ccccc3s2)C1=N`, the inhibition is 33.6% (active).
The result for `COc1ccc(CNC(=O)[C@@H]2CC=C[C@@H]3CCN(C4CC4)C(=O)[C@@H]32)cc1` reads -6.96%; that for `O=C(COC(=O)CC1CC2CCC1C2)NC(=O)NC1CCCC1` (stereo not given), 1.25%; that for `CCOc1ncccc1C(=O)OCC(=O)NC1CC1`, 15.7%.
The result for `Cc1cc(C)c2nc(NC(=O)C3CCCO3)sc2c1` (stereo not given) reads -3.31%.
Next, `COc1ccc(O)c(C(=O)c2cnc3onc(C(C)C)c3c2)c1`: -6.85%; `Cc1cc(C)n2nc(C(=O)OCC(=O)N(CCC#N)c3ccc(F)cc3)nc2n1`: -0.66%; `O=c1ccc2cc(S(=O)(=O)N3CCN(c4ccccc4)CC3)ccc2o1`: -3.62%.
`CCC(C)c1ccc(NC(=O)COC(=O)C2CCCC2)cc1` (stereo not given): the inhibition was 46.3% (active).
Next, `O=C(COC(=O)CCc1c[nH]c(=O)[nH]1)Nc1ccccc1Cl`: 1.19%; `Cc1ccc(NC(=S)Nc2ncccc2C)c(C)c1`: -4.32%; `O=C(COC(=O)CNC(=O)c1ccccc1F)NCC(F)(F)F`: 1.7%.
Next, `CCOc1cc(-c2conc2N)cc(OCC)c1OCC`: -0.29%; `O=C(NNC(=O)c1cc(S(=O)(=O)N2CCCCC2)ccc1Cl)c1ccccc1O`: 8.97%.
Next, `Cc1ccc2c(c1)C1CN(C)CCC1N2S(=O)(=O)c1cccc(F)c1` (stereo not given): 4.06%.
As for `COc1ccc(C(=O)NCC(=O)N/N=C/c2ccc([N+](=O)[O-])o2)cc1OC`, the inhibition is 0.4%.
The result for `CCn1c(CNC(=O)c2ccccc2)nnc1SCC(=O)N1CCN(c2ccccc2)CC1` reads -4.72%; that for `O=c1oc(-c2ccccc2NS(=O)(=O)c2ccc(Cl)cc2)nc2ccccc12`, 82.1% (active); that for `Nc1nc(SCc2cccc(Br)c2)n[nH]1`, -14.7%.
The result for `Cc1ccc2[nH]c(=O)c(CN(C)S(=O)(=O)c3cccc4nonc34)cc2c1` reads -8.49%; that for `C/C(=N\NC(=O)c1ccc(C)cc1)C1C(=O)c2ccccc2C1=O`, 14.8%.
The result for `O=C(NNc1nc(N2CCCC2)nc(N2CCCC2)n1)c1ccccc1` reads 8.18%; that for `O=C(Oc1cccc(C(=S)N2CCOCC2)c1)c1cccc(Cl)c1`, 5.91%; that for `Cc1ccc(-n2c(C)cc(C(=O)CN3C(=O)C(=O)N(C4CCCC4)C3=O)c2C)cc1`, 4.94%.
For `C/C(Cn1nnc2ccccc21)=N\OC(=O)c1cc(F)c(F)cc1Cl`, the inhibition was 75.7% (active).
The result for `C=CCOc1ccc(/C=C/C(=O)OCC(=O)NCC2CCCO2)cc1` (stereo not given) reads 29.2%; that for `Cc1nc([N+](=O)[O-])nn1C12CC3CC(CC(Br)(C3)C1)C2`, 4.57%.
The result for `Cc1cc(NS(=O)(=O)c2ccc(NC(=S)NC(=O)c3ccc(F)cc3Cl)cc2)no1` reads 3.92%; that for `Cn1c(=O)c(C(=O)Nc2ncccn2)c(O)c2ccccc21`, -2.23%; that for `COc1ccc(Cc2n[nH]c(=S)n2NC(=O)Nc2ccc(C)cc2)cc1`, -2.45%.
